# Bioassay records deposited in PubChem by National Center for Advancing Translational Sciences (NCATS).
# KB-V1 MDR tox: KB-V1 MDR subline cytotoxicity | KB-V1 MDR cells viability, CellTiter-Glo, 72 h | Potency, µM (doses to about 46.1 µM), actives largely listed as cytotoxic | actives 3.4% (n = 400,000) | AID 1347076; further: on the % scale 0 is the no-effect control and ±100 the full control effect; nearly all actives have a fitted effect of over 60% in size
#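 Potencies derive from concentration-effect curves fitted to normalized luminescence (CellTiter-Glo) of KB-V1 cells treated for 72 h at 37 degrees C in phenol-red-free DMEM containing 10% FBS.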
# SW480 rerep: induces DNA re-replication in SW480 colon adenocarcinoma cells. actives 1.8% (n = 340,000). SW480 DNA re-replication, Hoechst DNA content imaging, 48 h. AID 624297. Potency, µM (doses to about 46.1 µM), without a hit: top-dose re-replication activation, actives largely listed as activators; further: % of control where 0% means no effect; nearly all actives have a fitted effect of over 55% in size
#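 Image-based read-out: total Hoechst fluorescence of nuclei (405 nm excitation, 500-530 nm emission), with hits raising the fraction of high-intensity nuclei. SW480 colon cells incubated 48 hr with compounds at 37 C.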
# KB-3-1 tox: KB-3-1 parental cell cytotoxicity. KB-3-1 viability, CellTiter-Glo ATP luminescence, 72 h. Potency, µM (series often up to 46.1 µM), hits mostly cytotoxic. actives 1.4% (n = 400,000). AID 1347075; further: on the % scale 0 is the no-effect control and ±100 the full control effect; nearly all actives have a fitted effect of over 60% in size
#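 Parental KB-3-1 adenocarcinoma cells in phenol-red-free DMEM with 10% FBS were pin-treated with compounds at several concentrations, incubated 72 h at 37 °C, and viability read by CellTiter-Glo luminescence; concentration-effect curves were fitted after normalization.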
# ELG1 DNA repair: inhibitors of ELG1-dependent DNA repair in HEK293T cells. HEK293T ELG1-luciferase reporter, luminescence, 16 h; DNA damage induced by 5-fluorouridine. Potency, µM (series often up to 46.1 µM), without a hit: top-dose activity change, negative = inhibition, actives largely listed as inhibitors. actives 2.3% (n = 330,000). AID 504467; further: on the % scale 0 is the no-effect control and ±100 the full control effect; nearly all actives have a fitted effect of over 55% in size
#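 DMSO vehicle served as the neutral condition. Each well held 2,000 cells given 5-fluorouridine plus compound; after 16 hr at 37 °C/5% CO2, ONE-Glo was added and luciferase measured 30 min later.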
# MCF10A rerep: DNA re-replication induction in MCF 10a cells | MCF 10A DNA re-replication, Hoechst nuclear intensity, 48 h | Potency, µM (titrated, usually from 46.1 µM), without a hit: top-dose activity, positive = re-replication, most hits filed as activators | actives 2.9% (n = 350,000) | AID 624296; further: % of control where 0% means no effect; nearly all actives have a fitted effect of over 50% in size
# * marks the source's active call; other numbers are inactive results; i = inactive; ? = inconclusive; . = no result shown; ! = not confirmed by another sample; [ ] = another dose, or the depositor's remark. An excerpt weighted towards active compounds, which were near 8.2% of everything screened. The call rests on the fitted dose curve; in most records, active means well fitted curve in the direction sought with a large enough effect; inconclusive means small, poorly fitted or top-dose-only effect, or another doubt; inactive means no such curve, though single readings can be large; an effect the other way counts as inactive or inconclusive. Potency means the concentration at half of the fitted maximal effect.
SMILES,KB-V1 MDR tox,SW480 rerep,KB-3-1 tox,ELG1 DNA repair,MCF10A rerep
COc1ccc(Cl)cc1NC(=O)C(C)Sc1nnc(C2CC2)n1C1CC1 (centres undefined),18.4µM*,-3.2%,i,-24.3%,1.8%
CCn1c(NCc2ccccc2NS(=O)(=O)c2ccc(C)cc2)nc2ccccc21,?,?,?,-27.5%,?
CCOc1ccc(C(=O)N(Cc2cc(OC)c(OC)c(OC)c2)c2ccccn2)cc1,i,.,i,.,.
Cn1c(=O)c2nc(SCc3ccccc3)n(C)c2n(C)c1=O,?,-1.5%,i,.,0.3%
CC(=O)c1ccc(N2CCN(CN3C(=O)CC4(CCCC4)C3=O)CC2)c(F)c1,i,-0.9%,i,24.1%,?
COc1ccc(OC)c2sc(N(CCCN(C)C)C(=O)CCS(=O)(=O)c3ccccc3)nc12,?,?,16.4µM*,?,5.8µM*
COc1ccc(CCN2CCC(Nc3nc4ccccc4n3Cc3ccc(F)cc3)CC2)cc1,20.6µM*,3.66µM*!,?,-20.7%,4.61µM*
COCC(C)N1C(=O)Cc2c1nc(N)c1c(N)nc(N3CCN(c4ccccc4F)CC3)c(C#N)c21 (centres undefined),?,?,?,20.6µM*,11.6µM*
C=C1C=C(C)n2ncc(C(=O)Nc3cccc(C(=O)Nc4cccc(C(F)(F)F)c4)c3)c2N1,i,.,?,.,.
COc1ccc(NC(=O)N(C)[C@H]2C[C@H]3c4[nH]c5ccc(-c6ccc7c(c6)OCO7)cc5c4CCN3C[C@H]2[C@H](C)O)cc1,i,.,?,.,.
COc1ccc(N2CCN(c3ncnc4sc(C(=O)NCC5CCCO5)c(C)c34)CC2)cc1 (centres undefined),?,-0.5%,i,?,?
Fc1ccc(-c2cn(-c3ccccc3)c3[n+]2CCS3)cc1,i,-5.1%,?,20.6µM*,3.9%
COc1ccc(-c2cc(C(F)(F)F)nc(S(=O)(=O)CCCC(=O)Nc3cc(C)on3)n2)cc1OC,i,?,i,?,3.66µM*
COc1ccc(NC(=O)c2cccc(N3CCCS3(=O)=O)c2)c(OC)c1,i,.,i,.,.
Cc1cc(C(=O)CN2C(=O)NC3(CCCCC3C)C2=O)c(C)n1Cc1cccs1 (centres undefined),23.1µM*,0.9%,i,?,15.0%
CCOc1ccccc1-c1cc(C(=O)Nc2ccc(C(=O)O)cc2)c2ccccc2n1,i,12.1%,i,11.5%,?
Cc1ccc(NC(=O)CN(C)C(=O)CSc2ccccc2F)cc1,i,-2.0%,i,3.9%,-1.8%
CCCN1C2CCCC1CC(NC(=S)NCCCOCC)C2 (centres undefined),8.2µM*,-10.9%,i,6.1%,-0.5%
Cc1cc(C)cc(OCc2nc3ncc(Br)cc3[nH]2)c1,1.03µM*,5.17µM*,1.3µM*,.,?
Cc1nc(CSc2nc3[nH]ncc3c(=O)n2-c2ccccc2)cs1,i,-1.1%,i,-4.7%,-1.3%
O=C(O)c1ccc(Cl)c(NC(=S)NC(=O)c2cccc(COc3ccccc3)c2)c1,i,1.9%,i,2.0%,8.2µM*
Clc1cccc(CNc2nnnn2-c2ccccc2)c1,23.1µM*,-3.0%,?,?,?
COc1ccc(/C=N\Nc2ncc(F)c(N3CCOCC3)n2)cc1OC,i,-2.2%,i,18.3µM*,8.1%
Cc1cc(C)c(C)c(S(=O)(=O)Nc2ccc3cn[nH]c3c2)c1C,?,-2.4%,i,-20.5%,-1.6%
COc1ccc2c(c1)c(=O)oc1c(C)c(OC(C)C(=O)N[C@@H](Cc3c[nH]c4ccc(O)cc34)C(=O)O)ccc12 (some centres undefined),i,-65.9%,i,-4.0%,-6.9%
SMILES,KB-V1 MDR tox,SW480 rerep,KB-3-1 tox,ELG1 DNA repair,MCF10A rerep
CN(c1ccc(OCCOc2ccccc2Cl)cc1)S(=O)(=O)c1ccccc1,16.4µM*,?,i,-12.1%,20.5%
O=c1cc(OCc2ccccc2)cc[nH]1,?,-10.1%,i,20.1%,2.0%
CC(C)c1ccc(S(=O)(=O)c2cc3cc(Br)ccc3oc2=O)cc1,?,0.0%,?,1.1%,8.2µM*
Cc1cccc(OCCC(=O)Nc2ccc(C)c(S(=O)(=O)N3CCOCC3)c2)c1,i,-1.4%,?,?,3.9%
O=C(NNC(=S)NC(=O)c1ccccc1Cl)c1cccc([N+](=O)[O-])c1,i,9.8%,?,-19.1%,?
CCN1C(=O)S/C(=C/c2c(OCc3ccc(C(=O)O)cc3)ccc3ccccc23)C1=O,i,-404.6%,i,?,6.51µM*
O=C(Nc1ccc(CN2CCOCC2)cc1)c1ccc(-c2cc(Cl)ccc2Cl)o1,?,?,?,23.1µM*,?
CC(C)(C)NC(=O)CSc1nc2ccc(Nc3nc(N4CCOCC4)nc(N4CCOCC4)n3)cc2s1,?,8.6%,i,3.26µM*,?
COc1cc(/C=C/c2ccc3cccc(OC)c3n2)c(OC(C)=O)c([N+](=O)[O-])c1,?,?,?,?,6.51µM*
COc1cccc(N2CCN(C(=O)c3oc4ccccc4c3NC(=O)CCc3cc(OC)no3)CC2)c1,i,2.7%,i,?,-0.2%
Cc1ccc(OC(=O)CSc2nnc(-c3ccc4c(c3)OCO4)o2)c(C)c1,?,.,i,.,.
CSc1nc2ccccc2cc1/C=C(\C#N)c1cccc(C)c1,14.6µM*,?,14.6µM*,-1.9%,10.3µM*
O=C(COc1ccccc1Cc1ccccc1)Nc1cccc(S(=O)(=O)N2CCOCC2)c1,5.17µM*,6.9%,?,?,-0.9%
Cc1ccc(NC(=O)CSc2nnc(-c3ccccc3C)o2)cc1C,i,-2.0%,i,?,9.2%
Cc1nn(CC(=O)N2CCN(c3ccccc3)CC2)c(=O)c2cc3cc(F)ccc3n12,?,.,i,.,.
Cc1cc(Br)ccc1NC(=O)C1CCN(S(=O)(=O)c2cccc3nsnc23)CC1,i,.,i,.,.
O=[N+]([O-])c1ccc(O)c(/C=N\N=C2c3ccccc3-c3ccccc32)c1,13µM*,?,8.2µM*,?,?
COc1cccc(CNC(=O)c2ccc(CS(=O)(=O)Cc3ccccc3C)o2)c1,i,?,i,-3.4%,47.6%
O=C(N/N=C/C=C/c1ccccc1)c1cc2c(ccc3ccccc32)o1,?,11.6µM*,?,?,?
COc1cccc(OCc2nc3ccccc3[nH]2)c1,i,-15.0%,?,?,-4.5%
COc1ccc(C)cc1NC(=O)CSc1nnc(COc2ccccc2)n1Cc1ccco1,?,7.5%,?,18.4µM*,?
Cc1cccc(CCN(C(=O)c2snc(C(N)=O)c2N)C(C(=O)NCC2CCCO2)c2ccc(F)cc2)c1 (centres undefined),20.6µM*,?,i,-16.6%,?
Cc1cc2oc(=O)c(CC(=O)NCCCO)c(C)c2c2occ(C(C)(C)C)c12,i,4.8%,i,5.8%,20.4%
Oc1ccc(-c2nc(-c3ccc(O)c(O)c3)cs2)cc1,2.06µM*,1.46µM*,0.517µM*,?,?
C/C(=N/NC(=O)c1ccncc1)c1ccccc1,?,-74.2%,i,?,-3.9%
CCc1ccc(CNC(=O)CCCn2c(=O)c3cccn3c3cccnc32)cc1,i,-7.1%,i,2.5%,15.3%
